Inconclusive results are not listed. Where a call stands in place of a potency, no number is given. Calls of active or inactive are those of the source. Calls follow the shape of the dose curve; as a rule, active = well fitted inhibition curve with a large enough effect; inconclusive = small, poorly fitted or top-dose-only effect; inactive = flat fitted curve, though single readings scatter.
Potency is read from the fitted curve at half-maximal effect.

The nature of the assay: P-glycoprotein substrates identified in KB-8-5-11 adenocarcinoma cell line, qHTS therapeutic library screen (AID 1346987). Also: nearly all actives have a fitted effect of over 65% in size. As to conditions: KB-8-5-11 (P-gp overexpressing) viability, CellTiter-Glo, 72 h; series mostly up to 44.5 µM. The source says: The ATP-binding cassette transporters P-glycoprotein (P-gp) is known to limit brain penetration of many chemotherapy drugs. […] As such, we developed a high-throughput screen (HTS) to identify substrates of P-gp from a series of chemical libraries including the National Center for Advancing Translational Sciences Pharmaceutical Collection NPC, 2,816 compounds), testing a total of 10,804 compounds, most of which have known mechanisms of action. We used the CellTiter-Glo viability assay to test library compounds against the parental KB-3-1 human cervical adenocarcinoma cell line and the colchicine-selected sub-line KB-8-5-11 that over-expresses P-gp. KB-8-5-11 cells were also tested in the presence of a P-gp inhibitor (tariquidar) to assess reversability of transporter-mediated resistance. Of the tested compounds, a total of 90 P-gp substrates were identified including 55 newly identified P-gp substrates. Substrates were confirmed using an orthogonal killing assay against HEK-293 cells transfected with P-gp. As exemplars, we confirmed that […] (cyclin-dependent kinase inhibitor); AT9283, (Janus kinase 2/3 inhibitor); ispinesib (kinesin spindle protein inhibitor); gedatolisib (PKI-587, phosphoinositide 3-kinase/mammalian target of rampamycin inhibitor); GSK-690693 (AKT inhibitor); and KW-2478 (heat shock protein 90 inhibitor) were substrates , and direct ATPase stimulation was assessed. ABCG2 was also found to confer high levels of resistance to AT9283, GSK-690693 and gedatolisib, while ispinesib, AT7519 and KW-2478 were weaker substrates.
The HeLa derivative cell line, KB-3-1, and its colchicine-selected, P-gp-overexpressing subline, KB-8-5-11 were maintained in DMEM with 10% FCS and Pen/Strep with glutamine at 37 degree C in 5% CO2. For KB-8-5-11 cells, colchicine was added to the medium at a concentration of 100 ng/mL. HEK-293 cells transfected with empty vector (pcDNA) or vector containing human ABCB1 (MDR-19) or ABCG2 (R-5) have been described previously (Robey, Lin, Qiu, Chan & Bates, 2011) and were maintained in EMEM supplemented with 10% FCS, Pen/Strep and glutamine with 2 mg/ml G418 to select for the expression of the transporter. Cultures were confirmed to be free of mycoplasma infection using the MycoAlert Mycoplasma Detection Kit (Lonza, Walkersville, MD). For the screen, assay medium was identical to culture medium except for KB-8-5-11 where colchicine was excluded from the medium.
All cell lines were plated into 1536-well plates at 500 cells/well in 5 uL media. Compounds were then pinned in dose-response using a 1536-head pin tool (Kalypsis, San Diego, CA) and plates were incubated at 37 degree C in 5% CO2 for an additional 72 h. CellTiter-Glo reagent (Promega) was dispensed into the wells, incubated for 5 min and luminescence was read on a ViewLux instrument (Perkin-Elmer). Cytotoxic compounds were defined as those that yielded a curve class of -1.1, -1.2, -2.1, -2.2, -2.3, or -2.4, a maximum response of >50% and an AC50 of < 10 uM. Cherry-picked hits from screening analysis were tested with both the KB pair of cell lines, and the pcDNA (empty vector control) and MDR-19 (P-gp overexpressing) pair were tested, in the absence and presence of tariquidar.
For the compound `CN(C)CC1CCOC1(c1ccccc1)c1ccccc1` (stereo not given), the Potency entry is “inactive”. For `O=C1NC(=O)C(c2cn3c4c(cccc24)CCC3)C1c1c[nH]c2ccccc12` (stereo not given), the Potency was 1.3 µM (active). With `C=CC(C)(C)c1[nH]c2cc3c(cc2c1CC1NC(=O)C2CCCN2C1=O)C=CC(C)(C)O3` (stereo not given), the Potency entry was “inactive”.

For `COc1ccc([C@@]2(O)c3c(ccc(CC=C(C)C)c3O)NC(=O)[C@@H]2OC)cc1`, the Potency result was “inactive”.

Take `Oc1ccc(CNc2ccccc2F)c2cccnc12`: the Potency was 6.51 µM (active). Still for that read-out and setting: under `Nc1ncnc2c1nc(N)n2[C@@H]1O[C@H](CO)[C@@H](O)[C@H]1O` stands 1.16 µM (active). Turning to `CC(=O)c1ccc2c(c1)C(O)C(C(C)(C)O)O2` (stereo not given), the Potency entry was “inactive”. On the same count and under the same terms, to `O=C(N/N=C/c1ccc(O)c(O)c1)c1cc2ccccc2cc1O` belongs “inactive”.

For the compound `CC1=CC(=O)CC(C)(CO)C1(O)/C=C/C(C)O[C@@H]1O[C@H](CO)[C@@H](O)[C@H](O)[C@H]1O` (stereo not given in full), the Potency entry was “inactive”.

As for `COc1cc(/C=C/C(=O)OC[C@H]2O[C@@](CO)(O[C@H]3O[C@H](CO)[C@@H](O)[C@H](O)[C@H]3O)[C@@H](OC(=O)/C=C/c3ccc(O)c(OC)c3)[C@@H]2O)ccc1O`, the Potency result was “inactive”. Turning to `COc1c(/C=C/C(C)(C)O)ccc2c1C(=O)OCc1cc(C)cc(O)c1O2`, the Potency entry is “inactive”. `CC1CC[C@]2(C(=O)O)CC[C@]3(C(=O)O)C(=CCC4[C@@]5(C)CC[C@H](O[C@@H]6O[C@H](CO)[C@@H](O)[C@H](O)[C@H]6O)C(C)(C)C5CC[C@]43C)C2C1C` (stereo not given in full): the Potency result is “inactive”. Still for that read-out and setting: under `OC[C@H]1O[C@@H](OC[C@H]2O[C@@H](OC/C=C/c3ccccc3)[C@H](O)[C@@H](O)[C@@H]2O)[C@@H](O)[C@@H]1O` stands “inactive”. Still for that read-out and setting: to `CC[C@@H](N)CNc1ccnc(-c2cc(-c3cnn(C)c3)ccc2O)n1` belongs 5.17 µM (active). For the compound `C=C(C)C1CCC2(C(=O)O[C@@H]3O[C@H](CO[C@@H]4O[C@H](CO)[C@@H](O)[C@H](O)[C@H]4O)[C@@H](O)[C@H](O[C@@H]4O[C@@H](C)[C@H](O)[C@@H](O)[C@H]4O)[C@H]3O)CCC3(C(=O)O)C(CCC4C5(C)CCC(O)C(C)(C)C5CCC43C)C12` (stereo not given in full), the outcome was “inactive [at 9.29 µM]”. With `CC(=O)O[C@@H]1[C@@H](CO)O[C@@](CO)(O[C@H]2O[C@H](COC(=O)/C=C/c3ccccc3)[C@@H](O)[C@H](O)[C@H]2O)[C@H]1O`, the Potency entry is “inactive”. Take `CN(C)CCCCC(=O)Nc1ccc(NC(=S)NC(=O)c2ccc(C(C)(C)C)cc2)cc1`: the Potency was 13 µM (active). Still for that read-out and setting: under `CCOCc1nc2c(N)nc3ccccc3c2n1CC(C)(C)O` stands “inactive”; under `Cc1[nH]c2ccccc2c1C1=C(NCCc2ccc(F)cc2)C(=O)N(C)C1=O`, 16.4 µM (active); under `CC(=O)OC1CC2C3(C)CCC(OC(=O)CC(=O)O)C(C)(C)C3CCC2(C)C2(C)CCC(C3(C)CCC(=O)O3)C12` (stereo not given), “inactive”. With `CC(=O)c1ccc(O[C@@H]2O[C@H](CO)[C@@H](O)[C@H](O)[C@H]2O)cc1`, the Potency result was “inactive”. Consider `C[C@@H]1CC[C@]2(C(=O)O)CC[C@]3(C)C(=CCC4[C@@]5(C)C[C@@H](O)[C@H](O)[C@@](C)(CO)C5CC[C@]43C)C2[C@]1(C)O` (stereo not given in full), for which the Potency entry is “inactive”. Turning to `O=C(O)/C=C/c1ccc(O)c(O[C@@H]2O[C@H](CO)[C@@H](O)[C@H](O)[C@H]2O)c1`, the Potency entry is “inactive”. As for `CCc1c(C)nc2c(-c3cnn(-c4cc(CO)ccn4)c3)c[nH]n2c1=O`, the Potency result is “inactive”. Same read-out and setting: under `C=C1CCC2C(C(C)(C)O)CCC2(C)CC(O)C(=C)CCC1O` (stereo not given) stands “inactive”. Still for that read-out and setting: under `COC(=O)[C@@]1(c2ccc(C)cc2)C[C@H]1CN1CCC(O)(c2ccccc2)CC1` stands “inactive”; under `COC(=O)CC(O)CC(O)/C=C/c1c(C)ccc2c1C(O)CC(C)C2` (stereo not given), “inactive”. Same read-out and setting: under `C/C(=C\CCC1(C)C2CCC(C2)C1(C)O)C(=O)O` (stereo not given) stands “inactive”; under `COc1cc(N2CCC(N3CCN(C)CC3)CC2)ccc1Nc1ncc(Cl)c(-c2c[nH]c3ccccc23)n1`, 0.517 µM (active); under `CC(=O)c1cc2c(cc1O)OC(C)(C)C=C2`, “inactive”.

On to `COC(=O)C1=CO[C@@H](O)C2C(CO)=CCC12` (stereo not given in full), for which the Potency entry was “inactive”. Same read-out and setting: to `C[C@H]1CC(=O)Nc2cccc(-c3cnn(C(C)(C)C)c3)c2N1` belongs “inactive”. On the same count and under the same terms, to `CC1(C)CCCC2(C)C=C(C(=O)O)C(O)CC12` (stereo not given) belongs “inactive”; to `C/C1=C\CCC(C)CCO[C@@H]2O[C@H](CO[C@@H]3OC[C@H](O)[C@H](O)[C@H]3OC1=O)[C@@H](O)[C@H](O)[C@H]2O` (stereo not given in full), “inactive”; to `C=C1C(=O)O[C@@H]2/C=C(\C)C(=O)/C=C/[C@](C)(O)C[C@@H](OC(=O)C(C)C)[C@@H]12`, 4.53 µM (active). Still for that read-out and setting: under `COc1cc2ncnc(Nc3cccc(Cl)c3F)c2cc1OC(=O)N1CCN(C)C[C@H]1C` stands “inactive”; under `O=C(OCC1=CC(O)C2C=CO[C@@H](O[C@@H]3O[C@H](CO)[C@@H](O)[C@H](O)[C@H]3O)C12)c1ccccc1` (stereo not given in full), “inactive”. For the compound `CC(=O)O[C@@H]1CC(C)=C2[C@H]1[C@H](C)CC[C@H]2/C=C(\C)C(=O)O`, the Potency entry is “inactive”.

For the compound `Nc1ncnc2c1ncn2CCNCCCCCO`, the Potency result is “inactive”. On to `COC(=O)Cc1cc2c(c([N+](=O)[O-])c1)N(C(=O)CC[C@H](N)C(=O)O)CC2`, for which the Potency entry is “inactive”.

(Values after PubChem BioAssay (NCATS).)
